Results filed as inconclusive are left out. The source made the active and inactive calls. Unless noted, the call rests on the fitted dose curve; in most records, active means well fitted curve in the direction sought with a large enough effect in the repeat runs; inconclusive means weak or mixed curves; inactive means flat fitted curve, though single readings scatter.
Columns and labels:
[1] = qHTS assay to test for compound auto fluorescence at 535 nm (green) in HEK293 cells (AID 720680)
[2] = qHTS assay to test for compound auto fluorescence at 460 nm (blue) in HEK293 cell free culture (AID 720681)
Method in brief: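 Blue fluorescence (Ex 405/Em 460 nm, triamterene-equivalent) was read immediately after pin transfer of compound or DMSO into medium (DMEM, 10% FBS) without cells.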

[3] = qHTS assay to test for compound auto fluorescence at 590 nm (red) in HEK293 cell free culture (AID 720683)
Method in brief: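 Red-channel autofluorescence of compounds in culture medium (DMEM, 10% FBS), no cells, measured at 540/590 nm. Rose Bengal sodium is the reference fluorophore for equivalence.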

[4] = qHTS assay to test for compound auto fluorescence at 590 nm (red) in HepG2 cell free culture (AID 720684)
Method in brief: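 No cells present: MEM + 10% FBS only. Compound pinned in, red label read (540/590 nm). Activity = fluorescence equivalent to Rose Bengal sodium.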

[5] = qHTS assay to test for compound auto fluorescence at 535 nm (green) in HepG2 cell free culture (AID 720686)
[6] = molecular target: Glucocorticoid receptor (Homo sapiens) (UniProt P04150); test: qHTS assay to identify small molecule agonists of the glucocorticoid receptor (GR) signaling pathway (AID 720691; active means well fitted activation curve with a large enough effect in the signal ratio in the repeat runs, not every such curve was filed as active; the % refers to the signal ratio)
Method in brief: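 Compounds in DMSO, alongside positive controls, were added to GR-bla HeLa reporter cells and incubated 18 h at 37 C; GRE-driven beta-lactamase was detected by fluorescence after 2 h with FRET substrate at room temperature.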

[7] = qHTS assay to test for compound auto fluorescence at 460 nm (blue) in HepG2 cell free culture (AID 720685)
Method in brief: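 Cell-free plates of MEM plus 10% FBS received 23 nL compound or DMSO vehicle; blue-channel (405/460 nm) intensity scored against triamterene as reference fluorophore.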

[8] = qHTS assay to test for compound auto fluorescence at 460 nm (blue) in HepG2 cells (AID 720687)
Method in brief: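 Blue-channel autofluorescence (Ex/Em 405/460 nm, triamterene-equivalent) was measured after 1 hr compound exposure at 37 C, 5% CO2. Cells were HepG2, plated overnight at 37 C in MEM plus 10% FBS.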

[9] = molecular target: Glucocorticoid receptor (Homo sapiens) (UniProt P04150); test: qHTS assay to identify small molecule antagonists of the glucocorticoid receptor (GR) signaling pathway (AID 720692; active means well fitted inhibition curve with a large enough effect in the signal ratio in the repeat runs, not every such curve was filed as active; the % refers to the signal ratio)
Method in brief: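 In a 1536-well cell format, compounds were added 4 h after seeding GR-bla HeLa cells, together with dexamethasone at 5 nM final; reporter activity was measured by FRET-substrate fluorescence following 18 h at 37 C.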
On the % scale 0 is the no-effect control and ±100 the full control effect.

Glucocorticoid receptor (Homo sapiens), sequence (P04150 whole entry, looked up): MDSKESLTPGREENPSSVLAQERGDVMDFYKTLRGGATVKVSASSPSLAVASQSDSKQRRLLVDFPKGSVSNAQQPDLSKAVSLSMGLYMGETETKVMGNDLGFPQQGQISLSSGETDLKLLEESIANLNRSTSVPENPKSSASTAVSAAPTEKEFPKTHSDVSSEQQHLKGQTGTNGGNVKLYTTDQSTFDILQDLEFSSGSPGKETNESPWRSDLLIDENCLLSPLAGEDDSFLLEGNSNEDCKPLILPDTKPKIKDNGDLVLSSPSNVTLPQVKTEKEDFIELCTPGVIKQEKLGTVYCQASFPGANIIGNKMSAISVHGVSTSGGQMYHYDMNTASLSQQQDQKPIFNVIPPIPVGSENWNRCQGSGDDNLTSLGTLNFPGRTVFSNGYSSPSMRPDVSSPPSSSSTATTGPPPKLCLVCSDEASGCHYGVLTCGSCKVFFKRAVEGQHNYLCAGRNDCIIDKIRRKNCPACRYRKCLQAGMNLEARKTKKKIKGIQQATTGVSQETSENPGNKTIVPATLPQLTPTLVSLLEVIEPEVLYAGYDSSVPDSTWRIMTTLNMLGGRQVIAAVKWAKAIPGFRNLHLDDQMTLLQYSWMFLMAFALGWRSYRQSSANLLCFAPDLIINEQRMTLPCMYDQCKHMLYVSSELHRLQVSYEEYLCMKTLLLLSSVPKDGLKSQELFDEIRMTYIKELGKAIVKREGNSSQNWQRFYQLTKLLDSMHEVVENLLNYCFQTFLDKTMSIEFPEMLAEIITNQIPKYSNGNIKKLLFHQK

O=C(/C=C/c1ccccc1)NCCO
inactive: outcome [1] | outcome [2] | outcome [3] | outcome [4] | outcome [5] | Potency [6]

CCN(CCO)c1cccc(C)c1
inactive: outcome [1] | outcome [2] | outcome [4] | outcome [7] | outcome [5] | outcome [8]

COc1ccc(NS(=O)(=O)c2ccc(N)cc2)nn1
inactive: fluorescence, % of fluorescein [1] -0.0152% [at 18.6 µM] | fluorescence, % of fluorescent control [2] 0.201% [at 18.6 µM] | fluorescence, % of fluorescent control [3] -0.041% [at 18.6 µM] | fluorescence, % of fluorescent control [7] -0.109% [at 18.6 µM] | fluorescence, % of fluorescein control [5] -0.0862% [at 18.6 µM] | fluorescence, % of fluorescent control [8] 0.0805% [at 18.6 µM] | Potency [6] | outcome [9]

C=C(C)[C@@H]1CC[C@@H](C)C[C@@H]1O
inactive: outcome [1] | outcome [2] | outcome [3] | outcome [4] | outcome [5] | outcome [8]

Cc1cccc(Nc2ccncc2S(=O)(=O)NC(=O)NC(C)C)c1
inactive: fluorescence, % of fluorescein [1] -0.12% [at 18.6 µM] | fluorescence, % of fluorescent control [2] -0.219% [at 18.6 µM] | fluorescence, % of fluorescent control [3] 0.257% [at 18.6 µM] | fluorescence, % of Rose Bengal [4] -0.0539% [at 18.6 µM] | fluorescence, % of fluorescent control [7] -0.124% [at 18.6 µM] | fluorescence, % of fluorescein control [5] 0.0067% [at 18.6 µM] | fluorescence, % of fluorescent control [8] -0.0073% [at 18.6 µM] | Potency [6] | outcome [9]

NC(Cc1c[nH]c2ccccc12)C(=O)O (stereo not given)
inactive: outcome [1] | outcome [2] | outcome [4] | outcome [7] | outcome [5] | outcome [8] | Potency [6] | outcome [9]

CCC1COC(=O)O1 (stereo not given)
inactive: outcome [1] | outcome [2] | outcome [4] | outcome [7] | outcome [5] | outcome [8] | Potency [6]

CCOC(=O)C(C)(C)C
inactive: outcome [1] | outcome [2] | outcome [3] | outcome [4] | outcome [7] | outcome [5] | outcome [8]

CN(C)CCOCCN(C)CCO
inactive: outcome [1] | outcome [2] | outcome [3] | outcome [4] | outcome [7] | outcome [5] | outcome [8] | Potency [6] | outcome [9]

O=C1c2ccccc2-c2ccccc21
inactive: outcome [1] | outcome [2] | outcome [3] | outcome [4] | outcome [7] | outcome [5] | outcome [8] | Potency [6] | outcome [9]

C[C@H](CCC(=O)O)[C@H]1CC[C@H]2[C@@H]3[C@H](O)C[C@@H]4C[C@H](O)CC[C@]4(C)[C@H]3C[C@H](O)[C@]12C
inactive: outcome [1] | outcome [2] | outcome [3] | outcome [4] | outcome [7] | outcome [5] | outcome [8] | Potency [6] | outcome [9]

CCN1CN(CC)CN(CC)C1
inactive: outcome [1] | outcome [2] | outcome [3] | outcome [4] | outcome [7] | outcome [5] | outcome [8] | Potency [6] | outcome [9]

CCCCCCCCCCCCC1CO1 (stereo not given)
inactive: outcome [1] | outcome [2] | outcome [3] | outcome [4] | outcome [5] | outcome [8] | Potency [6] | outcome [9]

C=CCOCC(O)CCl (stereo not given)
inactive: outcome [1] | outcome [2] | outcome [3] | outcome [4] | outcome [7] | outcome [5] | Potency [6] | outcome [9]

NC(=O)NC(=O)Cc1ccccc1
inactive: outcome [1] | outcome [2] | outcome [4] | outcome [7] | outcome [5] | outcome [8] | Potency [6] | outcome [9]

CC1(N)CCC(C(C)(C)N)CC1 (stereo not given)
inactive: outcome [1] | outcome [2] | outcome [3] | outcome [7] | outcome [5] | outcome [8] | Potency [6] | outcome [9]

C=C(C)C(=O)OC1CC(C)CC(C)(C)C1 (stereo not given)
inactive: outcome [1] | outcome [2] | outcome [4] | outcome [7] | outcome [5] | outcome [8] | Potency [6] | outcome [9]

CC(C)(CO)[C@@H](O)C(=O)NCCCO
inactive: outcome [1] | outcome [2] | outcome [4] | outcome [7] | outcome [5] | outcome [8]

Nc1cc(Cl)cc(S(=O)(=O)O)c1O
inactive: outcome [1] | outcome [2] | outcome [3] | outcome [4] | outcome [7] | outcome [5] | outcome [8]

NS(=O)(=O)c1cc2c(cc1Cl)NC(CC1CCCC1)NS2(=O)=O (stereo not given)
inactive: fluorescence, % of fluorescein [1] 0.0502% [at 18.6 µM] | fluorescence, % of fluorescent control [2] -0.0459% [at 18.6 µM] | fluorescence, % of fluorescent control [3] -0.0938% [at 18.6 µM] | fluorescence, % of Rose Bengal [4] 0.409% [at 18.6 µM] | fluorescence, % of fluorescent control [7] -0.0354% [at 18.6 µM] | fluorescence, % of fluorescein control [5] -0.0012% [at 18.6 µM] | fluorescence, % of fluorescent control [8] 0.11% [at 18.6 µM] | Potency [6] | outcome [9]

FC(F)(F)c1ccc(Cl)cc1Cl
inactive: outcome [1] | outcome [2] | outcome [3] | outcome [4] | outcome [7] | outcome [5] | outcome [8] | Potency [6] | outcome [9]

C[CH2][Ge]([Cl])([CH2]C)[CH2]C
inactive: outcome [1] | outcome [2] | outcome [7] | outcome [5] | outcome [8]

Cc1ccccc1N1CCN(CCc2nnc3n2CCCC3)CC1
inactive: outcome [1] | outcome [2] | outcome [3] | outcome [4] | outcome [7] | outcome [5] | outcome [8] | Potency [6] | outcome [9]

C[N+](C)(C)CC(O)CCl (stereo not given)
inactive: outcome [1] | outcome [2] | outcome [7] | outcome [5] | outcome [8] | Potency [6] | outcome [9]
